Assay outcomes: PubChem, The Scripps Research Institute Molecular Screening Center
An excerpt weighted towards active compounds, which were near 2.8% of everything screened.
Fam108B counter: mouse Fam108B serine hydrolase inhibitors, primary screen, counter-screen for RBBP9 inhibitor project, biochemical, fluorescence polarization. recombinant Fam108B, FP-Rh probe fluorescence polarization. inhibition, % at 9.51 µM. actives 0.33% (n = 300,000). AID 1947, 2009;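 active = inhibition above the screen mean inhibition plus 3 SD, computed separately per campaign, cut at about 18% in these data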;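 also: inhibitors lower polarization as less probe binds the enzyme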
PAFAH2 FP inh: PAFAH2 enzyme inhibitors, primary screen, biochemical, fluorescence polarization, human; AID 492956, 2010; actives 0.99% (n = 340,000); Platelet-activating factor acetylhydrolase 2, cytoplasmic (Homo sapiens), Q99487; recombinant PAFAH2, FP-rhodamine activity probe; inhibition, % at 3.39 µM;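 active = inhibition above the mean over all tested compounds plus 3 SD, cut at about 30% in these data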;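 also: inhibitors block probe labeling of enzyme so polarization drops; 0% = enzyme with DMSO and 100% = wells lacking PAFAH2 protein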
pPAFAH inh: pPAFAH enzyme inhibitors, primary screen, biochemical, fluorescence polarization, human. Platelet-activating factor acetylhydrolase (Homo sapiens), Q13093. recombinant pPAFAH, FP-rhodamine probe fluorescence polarization. inhibition, % at 3.39 µM. actives 1.5% (n = 330,000). AID 463082, 2010;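 active = inhibition above the mean inhibition across the screen plus 3 SD, cut at about 25% in these data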;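 also: inhibitors block binding of the rhodamine activity-based probe so polarization drops; 0% = enzyme with DMSO and 100% = wells lacking pPAFAH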
PAFAH1B2 FP inh: PAFAH1B2 enzyme inhibitors, primary screen, biochemical, fluorescence polarization, human; Platelet-activating factor acetylhydrolase IB subunit alpha2 (Homo sapiens), P68402; recombinant PAFAH1B2, FP-rhodamine activity probe; inhibition, % at 3.39 µM; actives 1.2% (n = 340,000);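 active = inhibition above the mean of all tested compounds plus 3 SD, cut at about 24% in these data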;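 also: 0% = enzyme with DMSO and 100% = wells lacking PAFAH1B2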
Target sequence (P68402 whole entry, looked up): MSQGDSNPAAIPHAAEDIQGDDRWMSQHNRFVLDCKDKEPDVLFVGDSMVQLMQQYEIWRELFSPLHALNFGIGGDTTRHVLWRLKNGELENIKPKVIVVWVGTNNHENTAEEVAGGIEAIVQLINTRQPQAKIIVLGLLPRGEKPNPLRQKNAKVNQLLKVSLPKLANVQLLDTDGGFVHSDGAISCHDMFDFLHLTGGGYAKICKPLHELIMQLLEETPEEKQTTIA
PME-1 primary: PME-1 inhibitors via competitive probe labeling, primary screen, biochemical, fluorescence polarization, FP-Rh probe, HTS; Protein phosphatase methylesterase 1 (Homo sapiens), Q9Y570; recombinant PME-1; inhibition, % at 5.9 µM; actives 0.53% (n = 320,000); AID 2130, 2009;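 active = inhibition above the campaign mean of all compounds plus 3 SD, cut at about 26% in these data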;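 also: competitive labeling of PME-1 active site by serine hydrolase directed probe; 0% = PME-1 with DMSO and 100% = wells lacking PME-1 enzyme; inhibitors block probe labeling so polarization falls and inhibition rises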
PAFAH1B3 FP inh: PAFAH1B3 enzyme inhibitors, primary screen, biochemical, fluorescence polarization, human; Platelet-activating factor acetylhydrolase IB subunit alpha1 (Homo sapiens), Q15102; recombinant PAFAH1B3, FP-rhodamine probe; inhibition, % at 3.39 µM; actives 0.28% (n = 340,000); AID 492972, 2010;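 active = inhibition above the screen-wide average of all tested compounds plus 3 SD, cut at about 25% in these data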;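 also: 0% = enzyme with DMSO only and 100% = wells lacking PAFAH1B3 protein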
Target sequence (Q15102 whole entry, looked up): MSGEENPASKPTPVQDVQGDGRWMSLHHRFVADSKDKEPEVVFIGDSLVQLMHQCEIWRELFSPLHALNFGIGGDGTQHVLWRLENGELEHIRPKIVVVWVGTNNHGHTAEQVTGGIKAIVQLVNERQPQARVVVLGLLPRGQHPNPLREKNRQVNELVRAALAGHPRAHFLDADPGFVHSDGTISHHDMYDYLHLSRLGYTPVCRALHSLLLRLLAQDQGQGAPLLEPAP
Active calls of the source: *; x = no result shown.

SMILES	Fam108B counter	PAFAH2 FP inh	pPAFAH inh	PAFAH1B2 FP inh	PME-1 primary	PAFAH1B3 FP inh
Cc1cc(SCC(=O)c2ccc3c(c2)OCO3)nc2ccccc12	-10	-13	2	2	-3	-8
Cc1[nH]n2c(=O)cc(-c3ccc([N+](=O)[O-])cc3)nc2c1-c1ccccc1	12	21	33*	19	22	13
CCOc1ccc2oc(C(=O)N(CC)CC(=O)Nc3c(F)cccc3F)c(C)c2c1	-4	5	13	-7	0	-3
O=C1Nc2ccc(F)cc2C12Nc1ccccc1-c1nnc(SCc3ccccc3Cl)nc1O2 (stereo not drawn)	6	24	2	25*	0	9
COc1ccc(CN=Cc2c(C(=O)O)[nH]c3ccccc23)cc1	0	-2	3	-2	-4	9
Cc1ccc(NS(=O)(=O)c2ccc3[nH]c(=O)[nH]c3c2)c(C)c1	0	-5	28*	-5	-2	-2
CCCNC(=O)c1ccc(-c2nn(C)c(=O)c3ccccc23)cc1	10	2	32*	2	-8	3
COc1ccc([N+](=O)[O-])cc1N(CC(=O)NCCSc1ccccc1)S(C)(=O)=O	-2	3	1	21	3	13
O=C(NC1CCCCC1)c1cc(S(=O)(=O)N2CCOCC2)ccc1Cl	1	-13	-3	4	9	-2
Cc1ccccc1NS(=O)(=O)c1cc(C(=O)NCCC2=CCCCC2)ccc1Cl	-3	3	17	21	6	5
Cc1ccc(S(=O)(=O)N/N=C/c2cccn2-c2ccc(Cl)cc2)cc1	2	0	5	54*	3	3
COc1ccc(CN(C)C(=O)CCC(=O)N2CCN(S(=O)(=O)c3ccc(Cl)cc3)CC2)c(OC)c1	x	-2	x	27*	x	0
CC1CCN(S(=O)(=O)c2ccc(S(=O)(=O)N3CCCC3)cc2)CC1	0	-9	5	-1	-1	-1
CC1(C)CC=CC(COC(=O)c2ccccc2C(=O)O)C1 (stereo not drawn)	x	23	x	29*	x	7
Cc1c(C(=O)O)cccc1-c1ccc(/C=N/Nc2ccc(Br)cc2)o1	7	20	26*	3	29*	6
O=[N+]([O-])c1ccc(S(=O)(=O)NNC(=S)NCCc2ccccc2)cc1	0	2	7	42*	2	6
O=C(OCCN(C1=NS(=O)(=O)c2ccccc21)c1ccc(Cl)cc1)c1ccco1	1	-1	2	4	27*	3
O=C(O)CCCN1C(=O)C2C3CC(C2C1=O)C1C(c2ccccc2)c2sc(=O)[nH]c2SC31 (stereo not drawn)	1	-3	4	81*	2	2
COc1ccc([C@H]2CC(=O)C=C(c3cccc(C#N)c3)C2)cc1	x	14	9	3	-1	6
Cc1cc(S(=O)(=O)Nc2nc(CN3CCOCC3)nc3sc4c(c23)CCCC4)ccc1F	-3	7	11	8	-2	8
COc1ccc(N(C(=O)c2ccco2)C(C(=O)NC2CCCC2)c2cc(OC)c(OC)c(OC)c2)cc1 (stereo not drawn)	2	1	5	4	-1	5
CCOc1ccccc1C(=O)NCC(=O)NCCSc1ccc(Br)cc1	x	-4	x	28*	x	4
N#Cc1cccc(NC(=O)COC(=O)c2ccc[n+]([O-])c2)c1	x	14	2	-4	x	1
CCn1c(SCc2cccc(F)c2)nc2c(c1=O)SCC2	-3	-1	6	0	0	5
Cc1ccc(SC(C)c2nc(-c3cccnc3)no2)cc1 (stereo not drawn)	1	0	-2	27*	-5	8
SMILES	Fam108B counter	PAFAH2 FP inh	pPAFAH inh	PAFAH1B2 FP inh	PME-1 primary	PAFAH1B3 FP inh
CCCCn1c(N)c(N(CC(C)C)C(=O)c2ccc(Cl)c(S(=O)(=O)N3CCCC3)c2)c(=O)[nH]c1=O	-2	0	-2	-3	-1	-3
Cc1cc(NC(=O)C23CC4CC(CC(C4)C2)C3)n[nH]1	0	5	-8	23	-13	6
CS(=O)(=O)N(CC(=O)N1CCN(c2ccccc2)CC1)Cc1ccc(Cl)cc1	3	2	4	25*	-3	-5
Cc1ccc(NS(=O)(=O)c2c(C(=O)N3CCCC3)c(C)n(C)c2C)cc1	1	-2	3	-2	-7	6
Cc1ccc(C(=O)OCC(=O)N2c3ccccc3NC(=O)C2(C)C)cc1S(=O)(=O)N1CCCCC1	x	8	4	27*	x	8
Cc1ccc(NC(=S)NNC(=O)c2ccc(N3CCOCC3)c([N+](=O)[O-])c2)cc1C	1	12	26*	4	10	14
CCOC(=O)[C@H]1[C@H]2COc3ccc(C)cc3[C@@H]2N2C(=O)CN(CC3CCCO3)C(=O)[C@@]12C (stereo partly drawn)	x	0	5	3	-1	1
COc1cc(NC(=O)C2CCCN(S(=O)(=O)c3ccc4c(c3)CCCN4C(C)=O)C2)cc(OC)c1 (stereo not drawn)	-4	1	30*	-1	-10	5
CC1(c2ccc(OC(F)F)cc2)NC(=O)N(CC(=O)Nc2ccc3[nH]c(=O)[nH]c3c2)C1=O (stereo not drawn)	0	1	28*	2	-1	0
Cc1ccc(NS(=O)(=O)c2ccc(CCC(=O)NCCCOC(C)C)cc2)cc1	-1	2	26*	4	1	6
O=[N+]([O-])c1ccccc1N/N=C/c1c[nH]c2ccccc12	6	9	25*	4	50*	12
Cc1cc(NC(=O)CSCC(=O)Nc2cc(C(F)(F)F)ccc2N2CCOCC2)no1	x	-5	2	26*	9	1
N#CC1=C(N)Oc2ccc3ccc(O)cc3c2C1c1ccsc1 (stereo not drawn)	x	98*	x	93*	x	114*
COc1ccc(NC2CC(=O)N(c3cccc([N+](=O)[O-])c3)C2=O)cc1 (stereo not drawn)	1	18	3	0	-7	7
CN(CC(=O)Nc1ccccc1Br)C(=O)CN1CCN(Cc2cccc(Cl)c2)CC1	x	-4	4	4	x	8
N#Cc1cccc(-c2cn(S(=O)(=O)c3ccc(Cl)cc3)nc2N)c1	7	1	4	5	-2	-7
COc1ccc(NC(=O)COC(=O)C2C3CC4OC(=O)C2C4C3)cc1 (stereo not drawn)	1	30	9	0	2	-3
CCC(=O)c1ccc(OCC(=O)OCC(=O)Nc2c(C)n(C)n(-c3ccccc3)c2=O)cc1	7	-2	7	1	-3	4
N#C/C(=C\c1ccc(N2CCOCC2)o1)C(=O)NCC1CCCO1 (stereo not drawn)	-1	5	-2	3	1	6
